Shown are actives, neighbours in structure and some others; about 2.4% of the full set was active somewhere.
D2 antagonist: antagonists of human D2 dopamine receptor. AID 485344. HEK293 TREx D2 cells, calcium flux, dopamine EC80. P14416. 340,000 tested, 2% active. inhibition, % at 10 µM; in the data active = inhibition above about 30%; inactive = below that, where a call was filed; note: 0% is about no effect
Target sequence (P14416 whole entry, looked up): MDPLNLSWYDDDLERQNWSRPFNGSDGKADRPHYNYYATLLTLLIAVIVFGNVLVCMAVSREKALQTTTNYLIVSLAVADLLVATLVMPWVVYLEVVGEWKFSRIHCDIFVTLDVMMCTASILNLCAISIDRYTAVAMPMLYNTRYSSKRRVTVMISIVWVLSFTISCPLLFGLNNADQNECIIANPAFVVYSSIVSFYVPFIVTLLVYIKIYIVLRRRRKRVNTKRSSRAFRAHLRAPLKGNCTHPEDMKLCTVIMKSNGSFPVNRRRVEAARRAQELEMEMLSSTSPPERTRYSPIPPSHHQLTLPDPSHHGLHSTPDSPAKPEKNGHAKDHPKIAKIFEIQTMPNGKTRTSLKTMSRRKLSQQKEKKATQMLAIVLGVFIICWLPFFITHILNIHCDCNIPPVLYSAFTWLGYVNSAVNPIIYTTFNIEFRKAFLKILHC
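Calcium mobilization kinetics were recorded at 1 s intervals in tetracycline-induced HEK293 T-REx D2 cells, first for 180 s after compound addition and then 180 s after EC80 dopamine.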
D2 PAM-1: potentiates the human D2 dopamine receptor allosterically; P14416; DiscoveRx D2 beta-arrestin cells, luminescence, 90 min; 100% = 57 uM dopamine signal; potentiation, % (concentration not given with the values); 360,000 tested, 0.23% active; AID 624464; in the data active = potentiation above about 50%
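D2 cells co-treated with compound plus 50 nM dopamine (EC20) for 90 min at 37 deg C to detect potentiation. Beta-arrestin recruitment was read as enzyme-fragment luminescence after 1 h at ambient temperature. Full response was set by 57 uM dopamine.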
D2 ag-1: agonists of human D2 dopamine receptor (beta-arrestin); activation, % (test concentration not listed); DiscoveRx PathHunter D2 beta-arrestin, luminescence, 90 min; 100% = 57 uM dopamine signal; P14416; 360,000 tested, 0.084% active; in the data active = activation above about 40%
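Agonist mode: compounds alone added to overnight-plated D2 PathHunter cells for 90 min at 37 C, with 57 uM final dopamine (EC100) defining full response. Beta-arrestin recruitment detected by chemiluminescent reagent, read after 1 h at ambient temperature.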
D2 ag-2: activates the human D2 dopamine receptor. P14416. HEK293 T-REx D2 cells, calcium flux agonist mode. activation, % at 2 µM. 340,000 tested, 0.53% active;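 active = activation over 3 SD above normal in the single-dose calcium agonist read, cut at about 30% in these data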; note: 0% is about no effect
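Tetracycline-induced HEK293 Trex cells with D2 receptor force-coupled to calcium signaling, plated overnight at 30 C and loaded with no-wash calcium dye. Calcium flux read kinetically for 180 s after compound addition; responses flag agonists.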
D2 PAM-2: D2 dopamine receptor (human) potentiation | P14416 | HEK293 T-REx D2, calcium flux, EC20 dopamine potentiation | potentiation, % at 10 µM | 340,000 tested, 0.34% active | AID 485347;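 active = potentiation over 3 SD above the plate norm, cut at about 30% in these data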; note: 0% is about no effect
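Potentiation of an EC20 dopamine calcium response measured kinetically over 180 s, after a preceding 180 s compound-only read flagging agonists. Cells: inducible Hek293 Trex D2 line, 4000/well, cultured overnight at 30 C before dye loading.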
The depositor's hits bear a star; ? = inconclusive; / = not tested or not shown; ! = not confirmed by another sample.

SMILES	D2 antagonist	D2 PAM-1	D2 ag-1	D2 ag-2	D2 PAM-2
CCC(Sc1nc2cc(OC)c(OC)cc2c(=O)n1Cc1ccc(OC)cc1)C(=O)NCCOC (centres undefined)	-1	-2	-2	0	31*!
CCc1ccc(-n2c(=O)c3c4c(sc3n(Cc3cc(=O)n5c(C)cccc5n3)c2=O)CCC4)cc1	/	/	/	0	-1
Cc1sc2nc(CSCC(=O)N(C)CC(=O)Nc3ccc(F)cc3)[nH]c(=O)c2c1C	-9	-10	-2	3	7
COc1ccc(NC(=O)CC2SC(N3CCOCC3)=NC2=O)c(OC)c1 (centres undefined)	/	-5	2	/	/
O=C(COC(=O)CNC(=O)c1ccccc1)Nc1ccc(F)c([N+](=O)[O-])c1	34*	-6	-3	0	8
O=C(NCCc1nc2ccccc2n1CCOc1ccc(Cl)cc1)C1CCCCC1	/	/	/	0	12
CCOc1ccc(-n2c(=O)c3c(C)c(C(=O)N(C)C)sc3n(CC(=O)Nc3c(C)cc(C)cc3C)c2=O)cc1	/	/	/	0	-4
COC(=O)c1ccc(C(=O)OC)c(NC(=O)CN2CCN(c3ccccc3)CC2)c1	-35	-16	-3	0	7
COc1cc(/C=N/Nc2nc(C)cc(C)n2)ccc1OC(=O)c1ccco1	-2	-9	2	0	9
COc1ccccc1N1CCN(CC(=O)N2N=CCC2c2ccccc2)CC1 (centres undefined)	42*	-22	-10	0	-18
CC(C(=O)OCC(=O)c1ccc(Br)cc1)N1C(=O)C2C3C=CC(C3)C2C1=O (centres undefined)	-20	-1	-3	2	32*
COc1ccc2c(=O)c3c(=O)n(CCc4ccccc4)c(C)nc3oc2c1	/	0	1	/	/
CN1/C(=C/C=N/n2cnnc2)C(C)(C)c2ccccc21	56*	2	0	-1	/
Clc1cccc(-c2cc3nc4c(c(N5CCN(c6cnccn6)CC5)n3n2)CCCC4)c1	41*	-13	-1	1	1
CC(=O)NCCC(=O)Nc1cc(S(=O)(=O)N2CCCCC2)ccc1N1CCN(C)CC1	-2	-11	-2	1	-2
COc1cc(OC)cc(C(=O)Nc2ccc(S(=O)(=O)Nc3nc(C)cc(C)n3)cc2)c1	34*	-4	5	-1	1
CCOC(=O)c1c(S(=O)(=O)N2CCN(c3cc(Cl)ccc3C)CC2)c(C)n(C)c1C	/	/	/	1	-11
Cn1c(SCC(=O)NCCNC(=O)CSc2nnc(C(F)(F)F)n2C)nnc1C(F)(F)F	33*	-14	-1	0	-16
O=C(NC1CCCC1)C1CCC(CNS(=O)(=O)c2ccccc2)CC1 (centres undefined)	-4	-7	-4	-1	-2
Cc1ccc(S(=O)(=O)N(C)c2ccc(C(=O)NCc3ccccn3)cc2)cc1	57*	-7	2	0	-12
Cc1ccc(C)c(NC(=O)c2cc(=O)c3cc(C)cc(C)c3o2)c1	/	/	/	0	11
CN(C)CC/C=C1\c2ccccc2Sc2ccc(Cl)cc21	85*	-25	-3	2	-29
CN(C)S(=O)(=O)N(CC(=O)NCCSCc1ccccc1)c1ccccc1	-1	-5	7	0	85*!
COc1ccc(NC(=O)CSC2=Nc3ccccc3C3=NC(CC(=O)NCc4ccc(F)cc4)C(=O)N23)cc1 (centres undefined)	/	/	/	1	6
Cc1cc(C)cc(N=c2c([N+](=O)[O-])nn(-c3cccc(Cl)c3)n2O)c1	10	97*	9	-2	-11
O=C(CCN1C(=O)c2ccccc2S1(=O)=O)N1CCN(c2ccc(F)cc2)CC1	33*	-3	-6	0	-9
Cc1cc(-c2ccc(C)c(S(=O)(=O)NCCc3ccccc3)c2)on1	/	/	/	0	1
O=C(O)Cc1ccc(-n2cccc2)cc1	37*	-6	0	0	0
Cc1ccccc1C(=O)O/N=C(\N)c1ccccc1	5	2	?	0	2
Cc1ccc(/C=C/c2onc(C)c2S(=O)(=O)N2CCC(C(=O)N3CC(C)Oc4ccccc43)CC2)cc1 (centres undefined)	/	/	/	2	-4

Assay outcomes deposited in PubChem BioAssay by National Center for Advancing Translational Sciences (NCATS).
